Test results taken from PubChem BioAssay AID1159580 (chemical genetic matrix, 2015).
About 2,000 (36%) of roughly 5,500 compounds were called active. Inconclusive results (about 18%) are left out. Some of the results follow. Values without a mark were called inactive. Cut-off read from the data, not from the text of the source: active = normalized growth mostly below about 0.91 (no sharp cut-off); inconclusive = no clear call, values can overlap the other calls; inactive = mostly above about 0.92.

Experiment: chemical genetic growth profiling, strain panel (AID 1159580);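 note: tested at 20 µM; growth read once vehicle control cultures reached saturation at 30 °C; 1 = growth at the plate median or of vehicle wells; lower values mean less growth of the strain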
Conditions: growth OD
[1] = S. cerevisiae deletion strains, locus YAL013W, strain DEP1, stronger effect = lower value
[2] = S. cerevisiae deletion strains, locus YGR078C, strain PAC10, stronger effect = lower value
[3] = S. cerevisiae deletion strains, locus YNL322C, strain KRE1, stronger effect = lower value

## O=C1NC(=O)C(c2ccccc2)(c2ccccc2)N1
[1]
  normalized growth: 1.01
S. cerevisiae deletion strains, locus YAL040C, strain CLN3, stronger effect = lower value
  normalized growth: 1.1
S. cerevisiae deletion strains, locus YCL061C, strain MRC1 (second series), stronger effect = lower value
  normalized growth: 1
S. cerevisiae deletion strains, locus YDR363W, strain ESC2, stronger effect = lower value
  normalized growth: 1.02
S. cerevisiae deletion strains, locus YER002W, strain NOP16, stronger effect = lower value
  normalized growth: 0.991
[2]
  normalized growth: 1.02
S. cerevisiae deletion strains, locus YNL128W, strain TEP1, stronger effect = lower value
  normalized growth: 1
S. cerevisiae deletion strains, locus YNL175C, strain NOP13, stronger effect = lower value
  normalized growth: 0.993
S. cerevisiae deletion strains, locus YNL197C, strain WHI3, stronger effect = lower value
  normalized growth: 1.01
S. cerevisiae deletion strains, locus YNL224C, strain SQS1, stronger effect = lower value
  normalized growth: 0.975
[3]
  normalized growth: 1.03
S. cerevisiae deletion strains, locus YOR083W, strain WHI5 (second series), stronger effect = lower value
  normalized growth: 1.03

## O=C1c2ccccc2C(=O)C1(c1ccccc1)[N+](=O)[O-]
[1]
  normalized growth: 0.848 (active)
S. cerevisiae deletion strains, locus YBR229C, strain ROT2, stronger effect = lower value
  normalized growth: 0.78 (active)
S. cerevisiae deletion strains, locus YCL061C, strain MRC1, stronger effect = lower value
  normalized growth: 0.818 (active)
S. cerevisiae deletion strains, locus YDL101C, strain DUN1, stronger effect = lower value
  normalized growth: 0.776 (active)
S. cerevisiae deletion strains, locus YDL134C, strain PPH21, stronger effect = lower value
  normalized growth: 0.897 (active)
S. cerevisiae deletion strains, locus YEL061C, strain CIN8, stronger effect = lower value
  normalized growth: 0.943
[2]
  normalized growth: 0.664 (active)
S. cerevisiae deletion strains, locus YHR030C, strain SLT2, stronger effect = lower value
  normalized growth: 0.587 (active)
S. cerevisiae deletion strains, locus YHR087W, strain rtc3, stronger effect = lower value
  normalized growth: 0.811 (active)
S. cerevisiae deletion strains, locus YJR043C, strain POL32, stronger effect = lower value
  normalized growth: 0.861 (active)
S. cerevisiae deletion strains, locus YJR075W, strain HOC1, stronger effect = lower value
  normalized growth: 0.747 (active)
S. cerevisiae deletion strains, locus YLR039C, strain RIC1, stronger effect = lower value
  normalized growth: 0.734 (active)
S. cerevisiae deletion strains, locus YLR058C, strain SHM2 (second series), stronger effect = lower value
  normalized growth: 1.03
S. cerevisiae deletion strains, locus YLR085C, strain ARP6, stronger effect = lower value
  normalized growth: 0.975
S. cerevisiae deletion strains, locus YLR262C, strain YPT6, stronger effect = lower value
  normalized growth: 0.8 (active)
S. cerevisiae deletion strains, locus YML094W, strain GIM5, stronger effect = lower value
  normalized growth: 0.946
S. cerevisiae deletion strains, locus YMR219W, strain ESC1, stronger effect = lower value
  normalized growth: 0.832 (active)
S. cerevisiae deletion strains, locus YMR263W, strain SAP30, stronger effect = lower value
  normalized growth: 0.813 (active)
S. cerevisiae deletion strains, locus YMR307W, strain GAS1, stronger effect = lower value
  normalized growth: 0.919
S. cerevisiae deletion strains, locus YNL153C, strain GIM3, stronger effect = lower value
  normalized growth: 0.803 (active)
S. cerevisiae deletion strains, locus YNL298W, strain CLA4 (second series), stronger effect = lower value
  normalized growth: 0.956
[3]
  normalized growth: 1.01
S. cerevisiae deletion strains, locus YNR030W, strain Alg12, stronger effect = lower value
  normalized growth: 0.0637 (active)
S. cerevisiae deletion strains, locus YOL006C, strain TOP1, stronger effect = lower value
  normalized growth: 0.893
S. cerevisiae deletion strains, locus YPL055C, strain LGE1, stronger effect = lower value
  normalized growth: 0.799 (active)
S. cerevisiae deletion strains, locus YPL241C, strain CIN2, stronger effect = lower value
  normalized growth: 0.0628 (active)
S. cerevisiae deletion strains, locus YPR135W, strain CTF4, stronger effect = lower value
  normalized growth: 0.798
S. cerevisiae strains, strain wild type, stronger effect = lower value
  normalized growth: 0.985
